Experimental data from PubChem BioAssay (NCI).
This is part of a sample that, as a whole, favours compounds with a hit. Of some 79,000 tested, about 15% had one in any assay. Calls of active or inactive are those of the source. No stated cut-off is given here; in the data, active means growth inhibition above about 70%; inactive means the rest.

Legend:
[1] = NCI Yeast Anticancer Drug Screen. Data for the rad52 strain (AID 147);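 further: 0% = growth of vehicle-treated control cultures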; settings: S. cerevisiae rad52 mutant growth inhibition, stronger effect = higher value
Summary of the method: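 Growth of repair-deficient yeast cells was compared between compound-treated and vehicle-treated cultures to give percent inhibition.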

[2] = NCI Yeast Anticancer Drug Screen. Data for the wt1 strain (AID 149);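 further: 0% = growth of vehicle-treated wt1 cultures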; settings: S. cerevisiae wt1 strain (SPY 50644) growth inhibition, stronger effect = higher value
Summary of the method: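 Vehicle-normalised growth inhibition; strain wt1; compound exposure.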

[3] = NCI Yeast Anticancer Drug Screen. Data for the rad50EPP+ strain (AID 151);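 further: 0% = growth of vehicle-treated control cultures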; settings: S. cerevisiae rad50 mutant strain, stronger effect = higher value
Summary of the method: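 Measured: growth inhibition of rad50EPP+ yeast. Reference: vehicle-treated controls. Screen uses strains with defined genetic alterations in DNA damage repair or cell cycle control.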

[4] = NCI Yeast Anticancer Drug Screen. Data for the mgt1 strain (AID 153); settings: S. cerevisiae mgt1 mutant growth inhibition, stronger effect = higher value
Summary of the method: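 Compounds were applied to mgt1 mutant yeast, and growth was then compared against vehicle-treated control cultures to give percent inhibition.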

[5] = NCI Yeast Anticancer Drug Screen. Data for the rad50 strain (AID 155);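 further: 0% = growth of vehicle-only cultures of the same strain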; settings: S. cerevisiae rad50 strain growth inhibition, stronger effect = higher value
Summary of the method: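 A DNA repair-deficient yeast mutant serves as the test organism; compound-induced growth inhibition is calculated against vehicle-treated cells.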

[6] = NCI Yeast Anticancer Drug Screen. Data for the mec2-1 strain (AID 157); settings: S. cerevisiae mec2-1 strain, stronger effect = higher value
Summary of the method: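 Compounds were applied to mec2-1 yeast cells. Their growth was then compared with that of vehicle-treated cultures to give growth inhibition.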

[7] = NCI Yeast Anticancer Drug Screen. Data for the rad14 strain (AID 159);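 further: 0% = growth of vehicle-treated control cultures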; settings: S. cerevisiae rad14 strain growth inhibition, stronger effect = higher value
Summary of the method: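 Vehicle-treated cultures served as the baseline for growth inhibition of a DNA repair-mutant yeast strain exposed to each compound.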

[8] = NCI Yeast Anticancer Drug Screen. Data for the sgs1 mgt1 strain (AID 161);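 further: 0% = growth of cultures given vehicle only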; settings: S. cerevisiae sgs1 mgt1 strain, stronger effect = higher value
Summary of the method: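 Growth of a repair-deficient yeast mutant was monitored after compound treatment and expressed as inhibition relative to vehicle-treated cultures.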

[9] = NCI Yeast Anticancer Drug Screen. Data for the CLN2oe strain (AID 163);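 further: 0% = growth of vehicle-only control cultures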; settings: S. cerevisiae CLN2oe strain, stronger effect = higher value
Summary of the method: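 Cells of an engineered yeast line with disturbed cell-cycle regulation are treated with compound. Inhibition of growth is then calculated relative to the vehicle-treated reference.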

[10] = NCI Yeast Anticancer Drug Screen. Data for the cln2 rad14 strain (AID 165);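 further: 0% = growth equal to vehicle treated cultures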; settings: S. cerevisiae cln2 rad14 strain, stronger effect = higher value
Summary of the method: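 Strain: cln2 rad14 yeast, altered in cell cycle control and DNA damage repair. Read-out: growth inhibition vs vehicle.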

[11] = NCI Yeast Anticancer Drug Screen. Data for the bub3 strain (AID 167); settings: S. cerevisiae bub3 mutant strain, stronger effect = higher value
Summary of the method: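 Inhibition values come from growth of compound-treated mutant yeast normalised to vehicle-treated controls.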

[12] = NCI Yeast Anticancer Drug Screen. Data for the wt2 strain (AID 169);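 further: 0% = growth of vehicle-treated yeast cultures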; settings: S. cerevisiae wt2 strain growth inhibition, stronger effect = higher value
Summary of the method: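 Growth of compound-treated yeast is measured and expressed as inhibition relative to vehicle-only controls.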

[13] = NCI Yeast Anticancer Drug Screen. Data for the mlh1 strain (AID 171);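 further: 0% = growth of vehicle-treated control cultures of the same strain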; settings: S. cerevisiae mlh1 strain growth inhibition, stronger effect = higher value
Summary of the method: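 Test agents were incubated with yeast bearing a defined DNA damage repair or cell cycle control alteration; values are growth inhibition normalised to vehicle-treated cultures.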

[14] = NCI Yeast Anticancer Drug Screen. Data for the sgs1 strain (AID 173);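 further: 0% = growth of vehicle-only control cultures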; settings: S. cerevisiae sgs1 mutant, stronger effect = higher value
Summary of the method: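 Strain with an altered DNA repair or cell cycle pathway exposed to compound. Growth then measured. Value = inhibition versus vehicle control.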

[15] = NCI Yeast Anticancer Drug Screen. Data for the mlh1 rad18 strain (AID 175); settings: S. cerevisiae mlh1 rad18 strain growth inhibition, stronger effect = higher value
Summary of the method: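 A repair-deficient yeast strain is exposed to test compound, and growth is scored relative to vehicle-treated controls.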

[16] = NCI Yeast Anticancer Drug Screen. Data for the rad18 strain (AID 177); settings: S. cerevisiae rad18 mutant growth inhibition, stronger effect = higher value
Summary of the method: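 DNA-repair-defective yeast; compound treatment; growth inhibition scored against vehicle.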

[17] = at 5.0 µM (retest, dose inferred, filed as 0.5)
[18] = at 50.0 µM (retest, dose inferred, filed as 5.0)

Measured: growth inhibition

Nc1ccc(N=Nc2ccc(-c3ccc(O)cc3)cc2)c2ccc(S(=O)(=O)O)cc12
active: [3]; at 33.0 µM 79% | [3]; at 100.0 µM 78% | [5]; at 50.0 µM 82.9% | [16]; at 100.0 µM 72%
inactive: [1]; at 1.2 µM -3% | [1]; at 3.7 µM 2% | [1]; at 11.0 µM 17% | [1]; at 33.0 µM 39% | [1]; at 100.0 µM 54% | [2]; at 1.2 µM 0% | [2]; at 3.7 µM 1% | [2]; at 11.0 µM 6% | [2]; at 33.0 µM 10% | [2]; at 100.0 µM 15% | [3]; at 1.2 µM 7% | [3]; at 3.7 µM 25% | [3]; at 11.0 µM 67% | [4]; at 1.2 µM 1% | [4]; at 3.7 µM 0% | [4]; at 11.0 µM 3% | [4]; at 33.0 µM 6% | [4]; at 100.0 µM 12% | [5]; at 1.2 µM 1% | [5]; at 3.7 µM 1% | [5]; [17] 8% | [5]; at 11.0 µM 17% | [5]; at 33.0 µM 25% | [5]; [18] 57% | [5]; at 100.0 µM 43% | [6]; at 1.2 µM 2% | [6]; at 3.7 µM 3% | [6]; [17] 15% | [6]; at 11.0 µM 8% | [6]; at 33.0 µM 14% | [6]; [18] 10% | [6]; at 50.0 µM 34.9% | [6]; at 100.0 µM 23% | [7]; at 1.2 µM -1% | [7]; at 3.7 µM -1% | [7]; at 11.0 µM 4% | [7]; at 33.0 µM 11% | [7]; at 100.0 µM 30% | [8]; [17] 1% | [8]; [18] 15% | [8]; at 50.0 µM 19.1% | [9]; at 1.2 µM 1% | [9]; at 3.7 µM 2% | [9]; at 11.0 µM 0% | [9]; at 33.0 µM -1% | [9]; at 100.0 µM -3% | [10]; [17] 45% | [10]; [18] 13% | [10]; at 50.0 µM 47.1% | [11]; at 1.2 µM -1% | [11]; at 3.7 µM -4% | [11]; [17] 9% | [11]; at 11.0 µM -2% | [11]; at 33.0 µM 15% | [11]; [18] 12% | [11]; at 50.0 µM 38.4% | [11]; at 100.0 µM -9% | [12]; at 1.2 µM -1% | [12]; at 3.7 µM 2% | [12]; at 11.0 µM 5% | [12]; at 33.0 µM 16% | [12]; at 100.0 µM 21% | [13]; at 1.2 µM 3% | [13]; at 3.7 µM 3% | [13]; at 11.0 µM 6% | [13]; at 33.0 µM -19% | [13]; at 100.0 µM 18% | [14]; at 1.2 µM 2% | [14]; at 3.7 µM 8% | [14]; at 11.0 µM 20% | [14]; at 33.0 µM 37% | [14]; at 100.0 µM 40% | [15]; [17] 5% | [15]; [18] 43% | [15]; at 50.0 µM 55.1% | [16]; at 1.2 µM -4% | [16]; at 3.7 µM 11% | [16]; at 11.0 µM 48% | [16]; at 33.0 µM 69%

CC(CC/C(=N/O)c1ccccc1)(CC/C(=N\O)c1ccccc1)[N+](=O)[O-] (stereo unspecified)
inactive: [1]; at 1.2 µM 1% | [1]; at 3.7 µM 2% | [1]; at 11.0 µM -4% | [1]; at 33.0 µM 4% | [2]; at 1.2 µM -1% | [2]; at 3.7 µM -5% | [2]; at 11.0 µM -7% | [2]; at 33.0 µM 0% | [2]; at 100.0 µM 26% | [3]; at 1.2 µM -3% | [3]; at 3.7 µM 2% | [3]; at 11.0 µM -1% | [3]; at 33.0 µM 2% | [3]; at 100.0 µM 0% | [4]; at 1.2 µM -5% | [4]; at 3.7 µM -3% | [4]; at 11.0 µM -4% | [4]; at 33.0 µM -5% | [4]; at 100.0 µM 57% | [5]; at 1.2 µM 5% | [5]; at 3.7 µM 3% | [5]; [17] 4% | [5]; at 11.0 µM -1% | [5]; at 33.0 µM 4% | [5]; [18] 66% | [5]; at 50.0 µM 11.4% | [6]; at 1.2 µM -3% | [6]; at 3.7 µM -3% | [6]; [17] -11% | [6]; at 11.0 µM -5% | [6]; at 33.0 µM -5% | [6]; [18] 21% | [6]; at 100.0 µM 56% | [7]; at 1.2 µM -2% | [7]; at 3.7 µM 1% | [7]; at 11.0 µM -5% | [7]; at 33.0 µM -3% | [7]; at 100.0 µM 65% | [8]; [17] 0% | [8]; [18] 53% | [8]; at 50.0 µM 37% | [9]; at 1.2 µM -7% | [9]; at 3.7 µM -11% | [9]; at 11.0 µM -13% | [9]; at 33.0 µM -12% | [10]; [17] 2% | [10]; [18] 39% | [11]; at 1.2 µM -6% | [11]; at 3.7 µM -5% | [11]; [17] 8% | [11]; at 11.0 µM -9% | [11]; at 33.0 µM -9% | [11]; [18] 6% | [11]; at 100.0 µM 52% | [12]; at 1.2 µM -10% | [12]; at 3.7 µM -11% | [12]; at 11.0 µM -16% | [12]; at 33.0 µM -10% | [12]; at 100.0 µM 20% | [13]; at 1.2 µM -4% | [13]; at 3.7 µM -3% | [13]; at 11.0 µM -7% | [13]; at 33.0 µM -6% | [13]; at 100.0 µM 32% | [14]; at 1.2 µM -13% | [14]; at 3.7 µM 0% | [14]; at 11.0 µM -11% | [14]; at 33.0 µM -11% | [14]; at 100.0 µM 55% | [15]; [17] 5% | [15]; [18] 46% | [16]; at 1.2 µM 0% | [16]; at 3.7 µM -4% | [16]; at 11.0 µM -6% | [16]; at 33.0 µM 0%
active: [1]; at 100.0 µM 74% | [5]; at 100.0 µM 74% | [6]; at 50.0 µM 96.5% | [9]; at 100.0 µM 71% | [10]; at 50.0 µM 91.7% | [11]; at 50.0 µM 90.8% | [15]; at 50.0 µM 96.8% | [16]; at 100.0 µM 84%
